# Laboratory results as given in PubChem BioAssay (EPA / NIEHS).
# Activity calls are given as the source filed them. The calls were made as follows: active = hit-call score of the fitted dose curve at least 0.9, where 1 is the maximum; inactive = score below 0.9.
# Read-out: Glutathione S-Transferase (GSTA2), GSTA2 (gene 2939)
# Test: LTEA_HepaRG_GSTA2: Life Technologies and Expression Analysis (LTEA) Assay for Glutathione S-Transferase (GSTA2) using HepaRG (AID 2283497)
# Conditions: mRNA level, 48 h; actives raise or lower the signal
# Summary of the method: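 Differentiated human HepaRG cells were exposed in duplicate for 48 h in serum-free induction medium, 8 points from 100 uM top in half-log steps, 0.5% DMSO. GSTA2 mRNA was measured by TaqMan qRT-PCR, normalized to ACTB, GAPDH and POLR2A; bidirectional fit versus DMSO.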
SMILES,outcome,AC50
C#C[C@]1(O)CC[C@H]2[C@@H]3CCC4=CC(=O)CC[C@@H]4[C@H]3CC[C@@]21CC,inactive,–
O=C(O)c1ccccc1,inactive,–
COC(=O)c1ccccc1C(=O)O,inactive,–
CC(C)(C)[C@@H](O)[C@@H](Cc1ccc(Cl)cc1)n1cncn1,inactive,–
c1ccc2[nH]c(-c3cscn3)nc2c1,inactive,–
N[C@@H](Cc1cc(I)c(Oc2ccc(O)c(I)c2)c(I)c1)C(=O)O,–,58.3 µM (active)
CCOC(=O)c1ccc(O)cc1,inactive,–
O=C(Nc1ccc([N+](=O)[O-])cc1Cl)c1cc(Cl)ccc1O,–,2.84 µM (active)
COC(=O)c1ccc(I)cc1S(=O)(=O)NC(=O)Nc1nc(C)nc(OC)n1,inactive,–
CCCN(CCC)C(=O)SCC,inactive,–
CCCCC(CC)COC(=O)c1ccccc1C(=O)O (stereo unspecified),inactive,–
C[C@]12C[C@H](O)[C@H]3[C@@H](CCC4=CC(=O)CC[C@@]43C)[C@@H]1CC[C@@H]2C(=O)CO,inactive,–
S=C([S-])NCCNC(=S)[S-].[Mn+2],–,2.38 µM (active)
O=C(O)C1(C(=O)Nc2ccc(Cl)cc2Cl)CC1,–,48.8 µM (active)
CCCOC(=O)NCCCN(C)C,inactive,–
COCCO,inactive,–
C#CCOC(=O)[C@@H](C)Oc1ccc(Oc2ncc(Cl)cc2F)cc1,inactive,–
CC(=O)[C@H]1CC[C@H]2[C@@H]3CCC4=CC(=O)CC[C@]4(C)[C@H]3CC[C@]12C,–,34.5 µM (active)
CCN(CC)C(=O)c1cccc(C)c1,inactive,–
COc1c(Cl)ccc(Cl)c1C(=O)O,inactive,–
CCCCCOC(=O)COc1cc(N2C(=O)C3=C(CCCC3)C2=O)c(F)cc1Cl,inactive,–
